According to the supplement of paper PMC6555819:

What follows are sequences tested on THRa:RXRa (NR concentration 90 nM, RXRa partner concentration 90 nM) (assay: PBM binding z-score (relative to random genomic background probes); higher = stronger binding; sequences stand for … in GC…GCGATTGACAGCGTAGAATGAAGG).
How it was run: (§1)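 Binding z-scores were set against random background probes. The data came from custom Agilent 4×180K protein-binding microarrays carrying double-stranded probes with 34-nt variable regions, incubated 1 h with ligand-free nuclear receptor dimers. Partner-specific antibodies detected binding, and scanned fluorescence was regression-normalized.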

Row | Sequence | PBM binding z-score
1 | TCTATTAGTTGAAGGGCAAACGACGAGTCCGTTT | 0.493
2 | ATCGAAAGGTCGAAGGTAAGTATACCCACCCGAA | 1.86
3 | ACTGGCAGGCCAAGGGTCACTCAAGATTAGTCCG | 2.71
4 | CCGACTGGGGCAAGGTTACCATAACGCACAGCCA | 1.33
5 | ATCTCTAGGTAAAGATAGTACAGTGAATGCAAAT | 0.452
6 | ATCTGTAGGTAAAGATAGTTCAGTGAATGCAAAT | 0.527
7 | CCTAATTGGTCAGGAGGTCACACACCGGATATGA | 3.69
8 | CATGCTAGGTCAATGGTCAGCTAAAGCAGCTCGC | 2.38
9 | ATATGTAGGTTAGCTGGGGTCATACAGACTAGGC | 5.18
10 | ATCTCTAGGTAAAGTTAAGTGAAAGATCGATAGA | 0.478
11 | ACTATTAGTTGACTTCGGGCAACCGATACGACGC | 1.06
12 | CCTTACGGGTCACTGACAAGTTATAGCATTTGGA | 2.29
13 | ACTAGCAGGCCAAGTTTGGGTCACCCAAACAAAG | 2.96
14 | CCGACTGGGGCAAAGGTTACCAGACTCAGTACGA | 1.73
15 | GCTAGTTGGTCAGTAAAAGGTCACAAACCGGTCG | 3.32
16 | ATATGTAGGCTAGCTGGGGTCATTCAGACTAGGC | 4.2
17 | CATACAGGGTCAGCTAGGCCAGAGTCGGGACGGC | 3.08
18 | ATCTGTAGGTAACAAGTTCAGTGAAAGAGAGGAC | 1.26
19 | AGTCATAGTTCAGGACGAGGTAACGTAAAGCACG | 3.35
20 | TCATATAAGTAAATGCTAGGTGAAAGTCCGATCT | 0.92

Row | Sequence | PBM binding z-score
21 | TCATAAAGGTAAAGGTGAAAGTCGAACGATATGA | 1.73
22 | TCTGCTAGGTCAACCATGGTCAGCTAATCTGCTA | 3.78
23 | TGAATTAGGTTATAAGATCAGGGAACGTTGCAAA | 0.533
24 | ATATCTAGGTTAAGGGTCATTCAGGTTGGTTCGC | 3.82
25 | TCTATTGGTTGAAGGGCAACCGACGAGTCCGTTT | 0.279
26 | ACTTACGCGTCAACGAGGTTATAGCACGCGTATA | 1.52
27 | ACTAGTTGGTCAGCTGACGTCACACACAATTCGG | 0.178
28 | CTCGAAAGGTCGTACTCAGGTGAGTATACCAAAC | 3.89
29 | TCGAGTAGGTTGGTCGGGGCATTCAGCCAACATA | 0.33
30 | CCTACTGGGCCAAGGTCATTGTTCAGTCAAAGCA | 3.45
31 | CCTACTGGGCCATTTAGAGGTCATTGATCATATG | 3.31
32 | CTCGAAAGGTCGGTTCAGGTGAGTATACGGATAA | 5.09
33 | ATCTCTACGTAAAGTTCAGTGAAAGATCGATAGA | 0.674
34 | CGACAAAGTTCAAGGTAACGTAACAGAAAGCAGC | 2.8
35 | CAAACTAGATCACGAAAGGTCAAAGTCGAATGAC | 3.96
36 | CCTAACGGGTCAAGGTTATAGCACGGGTGGTACG | 2.8
37 | CCGACTGGGGCATACGGTTACCATAAGCCAGCCC | -0.473
38 | ATCTGTAGGTAAAGTTCAGTGAAAGATCGATAGA | 0.595
39 | ATCTCTAGGTAAAGTTCAGTTAAAGATCGATAGA | 1.47
40 | CGTCCAAGGTCAATACTAGGTCAGTGAAAGCATT | 4.42

What follows are sequences tested on THRa homodimer (NR concentration 90 nM) in the same assay as above.
How it was run: as §1

Row | Sequence | PBM binding z-score
41 | TCTATTAGTTGAAGGGCAAACGACGAGTCCGTTT | 0.286
42 | ATCGAAAGGTCGAAGGTAAGTATACCCACCCGAA | 0.0677
43 | ACTGGCAGGCCAAGGGTCACTCAAGATTAGTCCG | 0.159
44 | CCGACTGGGGCAAGGTTACCATAACGCACAGCCA | 0.342
45 | ATCTCTAGGTAAAGATAGTACAGTGAATGCAAAT | 0.0174
46 | ATCTGTAGGTAAAGATAGTTCAGTGAATGCAAAT | -0.0674
47 | CCTAATTGGTCAGGAGGTCACACACCGGATATGA | 2.45
48 | CATGCTAGGTCAATGGTCAGCTAAAGCAGCTCGC | 0.438
49 | ATATGTAGGTTAGCTGGGGTCATACAGACTAGGC | 3.83
50 | ATCTCTAGGTAAAGTTAAGTGAAAGATCGATAGA | -0.14
51 | ACTATTAGTTGACTTCGGGCAACCGATACGACGC | 0.256
52 | CCTTACGGGTCACTGACAAGTTATAGCATTTGGA | 0.165
53 | ACTAGCAGGCCAAGTTTGGGTCACCCAAACAAAG | 1.36
54 | CCGACTGGGGCAAAGGTTACCAGACTCAGTACGA | -0.362
55 | GCTAGTTGGTCAGTAAAAGGTCACAAACCGGTCG | 1.15
56 | ATATGTAGGCTAGCTGGGGTCATTCAGACTAGGC | 2.76
57 | CATACAGGGTCAGCTAGGCCAGAGTCGGGACGGC | 0.802
58 | ATCTGTAGGTAACAAGTTCAGTGAAAGAGAGGAC | 0.755
59 | AGTCATAGTTCAGGACGAGGTAACGTAAAGCACG | 1.67
60 | TCATATAAGTAAATGCTAGGTGAAAGTCCGATCT | 0.526

Row | Sequence | PBM binding z-score
61 | TCATAAAGGTAAAGGTGAAAGTCGAACGATATGA | -0.454
62 | TCTGCTAGGTCAACCATGGTCAGCTAATCTGCTA | 1.03
63 | TGAATTAGGTTATAAGATCAGGGAACGTTGCAAA | 0.0659
64 | ATATCTAGGTTAAGGGTCATTCAGGTTGGTTCGC | 2.49
65 | TCTATTGGTTGAAGGGCAACCGACGAGTCCGTTT | 0.101
66 | ACTTACGCGTCAACGAGGTTATAGCACGCGTATA | 0.379
67 | ACTAGTTGGTCAGCTGACGTCACACACAATTCGG | 0.155
68 | CTCGAAAGGTCGTACTCAGGTGAGTATACCAAAC | 0.987
69 | TCGAGTAGGTTGGTCGGGGCATTCAGCCAACATA | 0.0385
70 | CCTACTGGGCCAAGGTCATTGTTCAGTCAAAGCA | 2.72
71 | CCTACTGGGCCATTTAGAGGTCATTGATCATATG | 1.7
72 | CTCGAAAGGTCGGTTCAGGTGAGTATACGGATAA | 1.1
73 | ATCTCTACGTAAAGTTCAGTGAAAGATCGATAGA | -0.289
74 | CGACAAAGTTCAAGGTAACGTAACAGAAAGCAGC | 1.02
75 | CAAACTAGATCACGAAAGGTCAAAGTCGAATGAC | 1.07
76 | CCTAACGGGTCAAGGTTATAGCACGGGTGGTACG | 0.625
77 | CCGACTGGGGCATACGGTTACCATAAGCCAGCCC | -0.389
78 | ATCTGTAGGTAAAGTTCAGTGAAAGATCGATAGA | -0.247
79 | ATCTCTAGGTAAAGTTCAGTTAAAGATCGATAGA | 0.842
80 | CGTCCAAGGTCAATACTAGGTCAGTGAAAGCATT | 3
